From PubChem
Shown are actives, neighbours in structure and some others; about 3.3% of the full set was active somewhere.
AmpC inh detg: blocks E. coli AmpC beta-lactamase in detergent assay; P00811; AmpC hydrolysis of nitrocefin, absorbance 480 nm, 0.01% Triton; Potency, µM (top dose mostly 114 µM), for the others: at the highest dose activity change, negative = inhibition, most hits filed as inhibitors; hit rate 0.041% among 370,000; AID 485294;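 also: 0% = no-compound wells and -100% = no-enzyme wells; nearly all actives have a fitted effect of over 25% in size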
Target sequence (P00811 whole entry, looked up): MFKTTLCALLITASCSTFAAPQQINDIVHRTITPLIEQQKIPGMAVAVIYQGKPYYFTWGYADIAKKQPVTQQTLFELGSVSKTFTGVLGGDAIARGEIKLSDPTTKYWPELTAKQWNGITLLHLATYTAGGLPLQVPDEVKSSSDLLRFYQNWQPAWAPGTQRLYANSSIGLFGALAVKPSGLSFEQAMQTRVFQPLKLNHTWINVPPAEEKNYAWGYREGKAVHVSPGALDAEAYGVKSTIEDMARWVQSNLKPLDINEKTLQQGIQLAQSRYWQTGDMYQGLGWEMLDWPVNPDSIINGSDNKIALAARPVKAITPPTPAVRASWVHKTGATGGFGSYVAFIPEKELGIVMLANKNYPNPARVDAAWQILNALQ
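AmpC (5.3 nM in the dispensed reagent) in 20 mM phosphate pH 7.0 with 0.01% (detergent screen) or 0.0001% Triton X-100 was preincubated with compounds for 15 min at room temperature. Nitrocefin was then added from an 800 uM solution, and hydrolysis was followed at 480 nm.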
AmpC no deterg: blocks E. coli AmpC beta-lactamase in detergent-free assay | P00811 | Potency, µM (titrated, usually from 57.1 µM), without a hit: at the top dose activity change, negative = inhibition, hits mostly inhibitors | hit rate 0.52% among 330,000 | AmpC nitrocefin hydrolysis, absorbance 480 nm, 0.0001% Triton;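 also: plate controls were no compound for no effect and no enzyme for full effect; nearly all actives have a fitted effect of over 20% in size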
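20 mM phosphate pH 7.0 + 0.01% (detergent screen) or 0.0001% Triton X-100; 5.3 nM AmpC reagent; cpd preinc 15 min RT; nitrocefin (800 uM stock) to start; A480 q20 s × 4 min; Activity was normalised to no-enzyme and no-compound control wells.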
Sm TGR block: S. mansoni TGR enzyme inhibition; hit rate 3% among 360,000; purified TGR, DTNB reduction, TNB absorbance 405 nm; Potency, µM (doses to about 114 µM), for the others: top-dose activity change, negative = inhibition, usual class: inhibitors; also: nearly all actives have a fitted effect of over 60% in size
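TGR 20 nM + NADPH 100 uM (dispensed conc.), cpd preinc 15 min RT; start with NADPH (500 uM addition) then DTNB (15 mM addition). Kinetic TNB absorbance, 405 nm filter. Four-parameter Hill fit across titration.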
Numbers without * were called inactive; ? = inconclusive; . = no result given. Calls follow the shape of the dose curve; as a rule, active = well fitted curve in the direction sought with a large enough effect; inconclusive = small, poorly fitted or top-dose-only effect, or another doubt; inactive = no such curve, though single readings can be large; an effect the other way counts as inactive or inconclusive. Unless noted, % is scaled to controls: 0 for no effect and ±100 for the full control effect; potency is read from the fitted curve at half-maximal effect.

SMILES	AmpC inh detg	AmpC no deterg	Sm TGR block
CC(C)NC(=O)c1ccc(Cn2c(SCC(N)=O)nc3ccccc3c2=O)cc1	22%	.	3%
CC1Cc2cc(S(=O)(=O)CCC(=O)Nc3ccc(F)cc3Cl)ccc2N1C(=O)C1CC1 (stereo not drawn)	11%	.	1%
Cc1ccc2c(c1)c1c(c(=O)n(-c3cccc(Cl)c3)c(=O)n1CC(=O)Nc1c(C)cccc1C)n2C	-2%	.	-6%
COc1cc2c(cc1OC)CN(CC(=O)Nc1ccc(S(=O)(=O)N3CCCC3)cc1)CC2	-6%	125%	-6%
COc1cc(C(=O)N=c2sc3c(C)ccc(OC)c3n2C)cc(OC)c1OC	-6%	-7%	-3%
Cc1c(N/C=C(\Cl)C(=O)C(F)(F)F)c(=O)n(-c2ccccc2)n1C	-9%	-15%	14µM*
O=C(NCc1ccccc1Br)C1CCCN(C(=O)N2CCOc3ccccc32)C1 (stereo not drawn)	-4%	.	1%
Cc1ccc(SC[C@H](c2ccccc2)N2CCN(CCc3ccccc3)CCC2=O)cc1	-5%	56%	?
Oc1cccc(CN2CCCCC2)c1	?	-18%	-7%
COc1ccc(N2CCN(CC(=O)c3ccccc3)CC2)cc1	0%	-9%	13µM*
CCOC(=O)c1ccc([N+](=O)[O-])c(CS(=O)(=O)c2ccc(Cl)cc2)c1	0%	-41%	14%
CC(=O)N1CN(CCCn2ccnc2)Cc2c1sc1c2CCCC1	?	20%	0%
NC(=O)NC(=O)CSc1nnc(-c2ccc(Cl)cc2)n1CC1CCCO1 (stereo not drawn)	-1%	-10%	1%
O=C1Nc2ccccc2C1Cc1ccc(OC(F)(F)F)cc1 (stereo not drawn)	-12%	-2%	-6%
O=c1c2cc(N3CCOCC3)ccc2[nH]c(=S)n1Cc1cccc(Cl)c1	-7%	-2%	11%
COc1ccccc1-c1ccc(SCc2ccccc2F)nn1	1%	-40%	-1%
CCOC(=O)C1(C(=O)O)NC(=O)CC1c1ccccc1 (stereo not drawn)	?	-17%	-22%
Cc1ccccc1OC(=O)c1snnc1C	22%	.	7%
Cc1ccc(Oc2c(C(N)=O)cc([N+](=O)[O-])cc2[N+](=O)[O-])cc1	5%	-23%	11µM*
CCCCN(C(=O)CC1CCCC1)c1c(N)n(CCC)c(=O)[nH]c1=O	-1%	-15%	0.56µM*
Cc1cccc(NC(c2ccccc2F)c2ccc3ccc(C)nc3c2O)n1 (stereo not drawn)	-8%	.	5µM*
CCOC(=O)/C(=C/C=C1\Sc2ccccc2N1CC)C(C)=O	-4%	19%	-24%
CCN(C(=O)Cn1c(=O)n(CCCS(=O)(=O)C2CCCCC2)c(=O)c2ccccc21)c1cccc(C)c1	5%	.	3%
O=C(NCCc1ccccc1)c1ccc(CS(=O)(=O)Cc2ccccc2Cl)o1	-6%	.	50µM*
CN1CCc2nc(SCC(=O)Nc3ccc(F)cc3)c(C#N)cc2C1	2%	-12%	28µM*
SMILES	AmpC inh detg	AmpC no deterg	Sm TGR block
C=C(C)CN(CC)C(=O)CC1C(=O)NCCN1CC(C)(C)C (stereo not drawn)	-5%	26%	40µM*
COc1cccc(NC(=O)C(=O)NCC(c2cccnc2)N2CCN(c3ccccc3)CC2)c1 (stereo not drawn)	-2%	.	-6%
Oc1c(C(c2ccccc2F)N2CCN(c3ccccc3F)CC2)sc2nc(-c3ccco3)nn12 (stereo not drawn)	-1%	.	-1%
CCCCN(C(=O)C(C)Oc1ccc(Br)cc1)c1c(N)n(Cc2ccccc2)c(=O)[nH]c1=O (stereo not drawn)	4%	-19%	89µM*
COc1ccc(CNC(=O)Cc2c(C(=O)O)c(C)cn2C)cc1	6%	.	1%
Cc1ccc(Cn2c(SCc3ccc(C(=O)N4CCCCC4)cc3)nc3ccncc32)cc1	9%	.	-19%
CN1CCc2c(sc(NC(=O)c3ccc(S(=O)(=O)N4CCCC4)cc3)c2C(N)=O)C1	2%	39%	100µM*
CC(=O)N1CCN=C1SCc1ccccc1Cl	?	0%	-8%
O=C(Nc1cccc(F)c1)/C(=C/c1ccco1)NC(=O)c1ccco1	4%	-18%	45µM*
CCSc1nnc2ccc(-c3ccc(C)cc3)nn12	8%	108%	0%
C=CCN(Cc1cn(C)nc1-c1cccc(Cl)c1)C1CCS(=O)(=O)C1 (stereo not drawn)	-3%	49%	28µM*
CC(C)(C)C(=O)Nc1c(C(=O)N2CCN(c3ccc(F)cc3)CC2)oc2ccccc12	-2%	.	0%
COC(=O)c1c(C(=O)OC)c(-c2ccc(OC)cc2)n2c1CS(=O)(=O)C2	4%	-13%	50µM*
CCOc1cc(-c2ccc(OC(=O)c3ccccc3)c(OC)c2)cc(=O)c2c(C)oc(C)c12	20%	.	-23%
N#Cc1c(-c2ccco2)cc(C2CC2)nc1N	-14%	-19%	10µM*
COc1ccc(-c2c(C)n([O-])c3c([n+]2=O)CCCC3)c(OC)c1	0%	-9%	8%
CCNC(=S)N/N=C/c1cc(C)n(-c2ccc(Cl)cc2)c1C	1%	28µM*	-1%
CCOc1ccc(NC(=O)CCc2c(C)nc3cc(-c4ccccc4OC)nn3c2C)cc1	?	.	-5%
CCC(=O)N1CCc2cc(S(=O)(=O)CCC(=O)NCc3ccccc3Cl)ccc21	4%	.	8%
Cc1cccc(C2NC(=O)c3c(sc(C)c3C)N2)c1O (stereo not drawn)	0%	-25%	1%
COc1ccc(Nc2nc3ccccc3n3c(N)nnc23)cc1	18%	.	1%
c1ccc(C(c2ccccc2)N2CCN(Cc3nc(-c4cnccn4)no3)CC2)cc1	8%	132%	25µM*
CCOC(=O)c1ccccc1NC(=O)COC(=O)CC(C)(C)CC1=NS(=O)(=O)c2ccccc2N1	12%	.	22%
Cc1ccc2oc(C(=O)Nc3nnc(CC(C)C)s3)cc(=O)c2c1	12%	.	-1%
Oc1ccccc1Cl	.	-11%	.
SMILES	AmpC inh detg	AmpC no deterg	Sm TGR block
Cc1ccc(C2=Nc3ccccc3N(CC(=O)Nc3ccccc3F)C(=O)C2)cc1C	19%	.	3%
CCN(C(=O)c1cn(-c2cccc(OC)c2)c(=O)c2ccccc12)c1ccccc1C	12%	.	6%
Cc1ccc(NC(=O)Cn2c(=O)n(CCC(=O)NCc3ccccc3Cl)c(=O)c3ccccc32)c(C)c1	6%	.	-4%
Cc1c(O)nc(SCC(=O)Nc2ccc3c4c(cccc24)CC3)n(-c2ccc(F)cc2)c1=O	-3%	28µM*	-4%
COc1cccc(CN2CCN(C3CCN(c4ccccc4F)CC3)CC2CCO)c1 (stereo not drawn)	3%	91%	22µM*
CCOc1ccc(NC(=O)Cn2c(=O)c(CNc3ccc(OC)cc3)cc3ccc(OC)cc32)cc1	-5%	.	-5%
COc1cc(C(=O)NCC(c2ccc(N(C)C)cc2)N2CCc3ccccc32)cc(OC)c1OC (stereo not drawn)	-2%	.	-17%
